# Measurements taken from ChEMBL document CHEMBL3988442, “University of Dundee, Small-Polar-MMV Screening Library” (2021).
# Among all 53,000 compounds or so, about 900 (1.7%) showed an effect of 50% or more. For the sample, strong results were picked, then their nearest neighbours and some compounds at random.
# Tested on: Mycobacterium tuberculosis
# Assay: Cornell - Phenotypic assay to identify agents that inhibit growth of Mycobacterium tuberculosis
# Assay type: functional
# Set-up: scale not given: direction of the effect not stated beside the values
# Details: 10 mM as filed; unlikely as a test dose
row,Structure (SMILES),Percent Effect
1,COc1ccc(C2CCCN2C(=O)Nc2ccc(OC)nc2)cc1 (stereo not drawn),1.248%
2,Cc1cccc(NS(=O)(=O)c2ccc(C#N)nc2)c1C#N,105.8%
3,COC(=O)COn1c(SCC(=O)OC)nc2ccccc2c1=O,102.5%
4,COc1cccc(C(=O)NS(=O)(=O)c2cc(Cl)sc2Cl)c1OC(F)F,16.97%
5,Cc1cc(C(F)(F)F)nc(N2CCN3CCCC3C2)n1 (stereo not drawn),-50.74%
6,CCn1nccc1CN(C)C(=O)Cn1nc(C)c(C)c1C,1.975%
7,COc1cc(OC)cc(-c2noc(CN)n2)c1,-71.7%
8,Cl.O=C(Cn1c(-c2ccco2)cc2cccnc21)N1CCCC1,60.37%
9,Cc1cc(NC(=O)c2ccc(C)c(F)c2)[nH]n1,32.04%
10,O=C(c1ccc[nH]1)N(Cc1ccc(O)cc1)CC1CC1,43.3%
11,COc1ccccc1CCN1CCCC(CN(C)Cc2ccc(C)o2)C1 (stereo not drawn),14.72%
12,O=C(Nc1ccccc1)[C@H]1C[C@@H]2CN(Cc3cccnc3)C[C@H]1O2,15.91%
13,CN(Cc1ccc2c(c1)OCO2)C(=O)c1ccc(C2CCCNC2)cc1 (stereo not drawn),14.52%
14,CCNC(c1cccnc1)c1ccc(F)c(C)c1 (stereo not drawn),-53.96%
15,Cl.Fc1cccc(F)c1Cn1c(C2CCCNC2)cc2cccnc21 (stereo not drawn),30.15%
16,CC(N)Cc1ccccc1Sc1ccccc1.O=C(O)/C=C\C(=O)O (stereo not drawn),13.46%
17,CCC(C)CNc1ccc2oc(COC)nc2c1 (stereo not drawn),35.01%
18,Cc1cc(C2CCCN(C(=O)COc3ccc(F)cc3)C2)n[nH]1 (stereo not drawn),21.79%
19,CC(=O)NCc1ccc(-c2ccccc2C(=O)O)cn1,56.71%
20,Cc1cnn(C2CCCN(C(=O)CCCc3ccccn3)C2)c1 (stereo not drawn),2.711%
21,COc1ccc(-c2cc(C(=O)N3N=C(C)CC3(O)C(F)(F)F)[nH]n2)cc1 (stereo not drawn),-4.762%
22,CN(C)CCC1CCN(c2cc(N3CCCC3CO)ncn2)CC1 (stereo not drawn),-19.44%
23,Cc1ccc(CN2C[C@H](OCC3CCOCC3)[C@H]3COC[C@H]32)o1.O=C(O)C(F)(F)F,-26.82%
24,N#Cc1nc(COc2ccc3c(c2)OCO3)oc1N1CCCCCC1,35.88%
25,CN1CCC(N(CCc2ccccc2)C(=O)COCC2CCCO2)CC1 (stereo not drawn),41.94%
26,Cc1nn(CC(C)C)c(N(C)C)c1CNCCS(C)(=O)=O,83.1%
27,CC(=O)N1CCN([C@@H]2CN(C(=O)c3ccccc3C)C[C@H]2O)CC1,-3.259%
28,CCN1Cc2cc(OC)ccc2N(CC(C)(C)O)CCC1=O,-17.4%
